Experimental data published in PubChem BioAssay AID2315 (National Center for Advancing Translational Sciences (NCATS), 2010).
Among all 290,000 compounds or so, about 27,000 (9.3%) were called active. Only a selection was taken, and actives are over-represented in it overall. A number with no mark means an inactive call. Cut-off read from the data, not from the text of the source: active = inhibition mostly above about 28% (no sharp cut-off); inactive = mostly below about 43%.

test: A qHTS for Small Molecule Inhibitors of Shiga Toxin; settings: Vero cells, Shiga toxin protein synthesis inhibition reporter; at 38.7 µM, stronger effect = higher value; note: 0% is about no effect

Row | Structure (SMILES) | inhibition
1 | O=S(=O)(c1ccccc1)N(Cc1cccc(F)c1)c1ccccc1 | -4.98%
2 | CCCC(=O)N1CCN(c2nnc(-c3ccc(C)cc3)c3ccccc23)CC1 | -11.9%
3 | O=C(CN1C(=O)/C(=C/c2ccccc2F)Sc2ccccc21)NCc1cccnc1 | 13.6%
4 | COc1cc2ccccc2cc1C(=O)N(CCN(C)C)c1nc2c(F)cccc2s1 | -10.4%
5 | Cc1onc(C(=O)NCc2ccc(F)cc2)c1[N+](=O)[O-] | 15.4%
6 | O=C(/C=C/c1ccccc1[N+](=O)[O-])OC1CCCCC1=O (stereo not given) | -5.74%
7 | NS(=O)(=O)c1cccnc1Nc1cccc(Cl)c1 | 15.1%
8 | O=C(c1noc2c1CCCC2)N1CCc2ccccc2C1 | 67.4% (active)
9 | COC(CNC(=O)c1ccc2c(c1)ncn2-c1cc(C)cc(C)c1)OC | 4.27%
10 | Cc1nc(COc2cc3oc(=O)cc(C)c3cc2Cl)cs1 | 2.94%
11 | CC(Sc1cccc[n+]1[O-])C(=O)Nc1cccc(S(=O)(=O)N2CCOCC2)c1 (stereo not given) | -6.74%
12 | CC(C)(C)SCCNC(=O)c1cccc([N+](=O)[O-])c1 | -40.1% (active)
13 | c1ccc(-n2nc3ccccc3n2)cc1 | 25.4% (active)
14 | CCOc1ccc(CN2CCNC(=O)C2CC(=O)NCCCC2CCCC2)cc1 (stereo not given) | 19% (active)
15 | COc1ccc(OC)c(/C(C)=N\NC(=O)c2cc3cc(Cl)ccc3n2C)c1 | -10.1%
16 | COc1ccc(NC(=O)CN2C(=O)COc3ccc(S(=O)(=O)N4CCOCC4)cc32)c(OC)c1 | -2.93%
17 | Cc1ccccc1NC(=O)NCc1ccco1 | 18.7%
18 | Cc1cc(S(=O)(=O)N2CCOCC2)ccc1OCC(=O)N1CCOCC1 | 26.1%
19 | COc1ccc(C2=NN(C(=O)c3ccccc3C(=O)O)C(c3ccccc3O)C2)cc1 (stereo not given) | 162% (active)
20 | Cc1nn(CC(=O)NC2CCCCC2)c(=O)c2cccn12 | 1.03%
21 | CCOC(=O)c1ccc(NC(=O)c2cccnc2)cc1 | 53.7% (active)
22 | C=C(C)CNC(=S)Nc1ccc(S(=O)(=O)Nc2cnc3ccccc3n2)cc1 | 6.75%
23 | COCCCn1c(SCC(=O)NC2CCCC2)nnc1-c1ccccc1 | -6.72%
24 | Fc1ccc2nc(N3CCCCC3)sc2c1 | 82% (active)

Row | Structure (SMILES) | inhibition
25 | Cc1ccc(/C=N/NC(=O)C2=NNC(c3ccccc3)(c3ccccc3)C2)c(O)c1 | 33.7%
26 | Cc1cc(NC(=O)CSc2nc(C(C)C)nc3sc4c(c23)CCC(C)C4)no1 (stereo not given) | 22.7%
27 | Cc1cccc(C)c1N1C(=O)CN(Cc2ccccc2)C1=S | -4.26%
28 | CNC(=O)N1c2ccccc2C=Cc2ccccc21 | -6.09%
29 | Cc1cc(C)cc(NC(=O)N(C)Cc2ccccc2)c1 | 13.5%
30 | Cc1nc2sc(C(=O)c3ccccc3)c(N)c2c2c1CCCC2 | 18.1% (active)
31 | O=S(=O)(Nc1cccc2cccnc12)c1cccc2cccnc12 | -6.53%
32 | COc1ccccc1-c1cnn2c(N3CCOCC3)cc(C)nc12 | 87.6% (active)
33 | COc1ccc(-c2nc(CS(=O)(=O)CC(=O)NCc3cccc(Br)c3)c(C)o2)cc1 | 4.36%
34 | Cc1ccc(NS(=O)(=O)c2c(C)[nH]c(C)c2C(=O)N2CCCCC2)c(C)c1 | -1.7%
35 | COCCn1c(SCC(=O)Nc2nc(C)cs2)nnc1C(C)C | -5.99%
36 | CCOC(=O)C1(CCc2ccccc2)CCN(Cc2ccco2)CC1 | -2.54%
37 | CC1CCCN(CCCNC(=O)CN2C(=O)COc3ccc(S(=O)(=O)N4CCOCC4)cc32)C1 (stereo not given) | -5.12%
38 | CC(C)CNC(=O)C(=O)Nc1ccc(N(C)C)cc1 | 55.1% (active)
39 | CC(=O)Oc1ccc2c(=O)oc(-c3ccc([N+](=O)[O-])cc3)nc2c1 | -6.54%
40 | COc1ccc(N2CCN(C(=O)Cn3cnc4sc(C)c(S(=O)(=O)N5CCOCC5)c4c3=O)CC2)cc1 | -21.2%
41 | NS(=O)(=O)c1ccc(CCNC(=O)c2nc(CS(=O)(=O)c3ccc(Cl)cc3)no2)cc1 | -2.78%
42 | Cc1cc(S(=O)(=O)NCc2ccccn2)c(Cl)cc1Cl | -4.73%
43 | COC(=O)CSc1nc2ccccc2c(=O)n1Cc1ccccc1 | -8.77%
44 | CC(C)[C@H](NC(=O)N1CCn2c1nc1ccccc12)C(=O)NC1CC1 | 25.9%
45 | Cc1ccc(S(=O)(=O)N(C)C)cc1NC(=O)C1Cc2ccccc2CN1C(=O)c1ccco1 (stereo not given) | -7.79%
46 | COc1ccc(OC)c(C(=O)c2coc3ccc(OC)cc23)c1 | -7.11%
47 | COc1ccc(C(=O)N/N=C(\C)CC(=O)Nc2ccc(Cl)cn2)cc1 | 97.1% (active)
48 | Cc1ccc(C(=O)N2CCCCCC2)cc1Br | 20.5%

Row | Structure (SMILES) | inhibition
49 | Cc1cc(NC(=O)c2ccc(F)cc2)ccc1NC(=O)c1ccco1 | 39.7%
50 | O=C(Nc1ccc(Cl)cc1)Nc1ccc(C(=O)N2CCOCC2)cc1 | 32.1%
51 | COc1ccccc1/C=C/C(=O)NC(=S)N1CCOCC1 | 106% (active)
52 | COc1ccccc1-c1nnc(SCC(=O)Nc2ccccc2)o1 | 22.9%
53 | CCc1ccc(OCC2c3cc(OC)c(OC)cc3CCN2C(C)=O)cc1 (stereo not given) | -3.8%
54 | COc1ccccc1NC(=O)C1=C(C)NC(=O)NC1c1ccc(C)s1 (stereo not given) | 1.28%
55 | Cc1cc(C(=O)NCCc2ccc(Cl)cc2)n(-c2ccccc2)n1 | -4.98%
56 | COc1ccc(N(CC(=O)Nc2cc(OC)ccc2OC)S(=O)(=O)c2c(C)noc2C)cc1 | -2.51%
57 | COc1ccc2c(c1)c(C(=O)N/N=C/c1cccs1)c(C)n2C | -4.44%
58 | O=C(c1ccc(OC2CCN(C/C=C/c3ccc(F)cc3)CC2)cc1)N1CCCCC1 | -5.42%
59 | CCOc1ccc(S(=O)(=O)N2CCCC(C(=O)N3CCC(C(N)=O)CC3)C2)cc1Cl (stereo not given) | 15.1%
60 | COc1cccc(-c2nc(CS(=O)CC(=O)NCc3ccc(F)cc3)c(C)o2)c1 (stereo not given) | -9.69%
61 | COc1ccc(CNC(=O)/C(C#N)=C/c2cccc(OC)c2OC)cc1 | -10.4%
62 | COc1cc(NS(=O)(=O)c2ccc(NC(=O)c3ccc([N+](=O)[O-])cc3)cc2)ncn1 | -2.79%
63 | Cc1cc(C)c[n+](-c2nc3ccccc3nc2[N-]S(=O)(=O)c2cccs2)c1 | 1.54%
64 | CC(=O)Nc1ccc(-c2cn3cccnc3n2)cc1 | 52.4% (active)
65 | Cc1nn(CC2CC2)c(=O)n1N(C)c1ncc(C(F)(F)F)cc1Cl | -23.8%
66 | COc1ccc(CC(NC(C)=O)C(=O)NC2CCN(C(=O)c3ccc(Cl)cc3)CC2)cc1 (stereo not given) | -3.77%
67 | CCN(C(=O)COc1ccc(C(=O)c2ccccc2)cc1)c1ccccc1 | -10.2%
68 | COc1ccc(C(=O)CSc2nnc(-c3ccco3)o2)cc1 | 10.9%
69 | COc1ccc2oc(C(=O)NCc3ccco3)c(C)c2c1 | 57% (active)
70 | Cc1cc(/C=N/Nc2ccc([N+](=O)[O-])cn2)c(C)n1-c1cccc(C(=O)O)c1 | 81.9% (active)
71 | O=C(N/N=C/c1ccco1)c1csc2c1CCCC2 | 122% (active)
72 | O=C(NCC1CCCO1)c1cc2c([nH]c3ccccc32)c(-c2ccc(F)cc2)n1 (stereo not given) | -7.75%

Row | Structure (SMILES) | inhibition
73 | COC(=O)C(C)n1cnc2c(nnn2-c2ccc(F)cc2)c1=O (stereo not given) | 8.93%
74 | Cc1ccc(CSc2nc3[nH]ncc3c(=O)[nH]2)cc1 | 136% (active)
75 | O=C(C1CCC(=O)N(C2CC2)C1)N1CCN(c2ccc(Cl)cc2)CC1 (stereo not given) | -16%
76 | Cc1ccc(-c2noc(-c3ccccc3C(=O)NCC3CCCO3)n2)cc1 (stereo not given) | 48.4% (active)
77 | CC(C)C(=O)N1CC(=O)Nc2ccc(F)cc2C1c1ccc(F)cc1 (stereo not given) | -3.75%
78 | O=C(Nc1ccc(C(=O)O)cc1)/C(=C\c1ccccc1)NC(=O)c1ccc(Br)cc1 | -9.04%
79 | CC(OC(=O)c1ccccc1N1C(=O)C2C3CCC(C3)C2C1=O)C(=O)c1ccccc1 (stereo not given) | 5.16%
80 | O=C(COC(=O)CCC(=O)c1cccs1)NCc1ccco1 | -12.8%
81 | Cc1ccc(C)c(NC(=O)c2ccc(OC(=O)c3ccco3)cc2)c1 | 32.9%
82 | Cc1cccc(C)c1NC(=O)COC(=O)c1ccccc1O | -4.8%
83 | Cc1cccc(NC(=O)Nc2ccc(OCc3ccccc3)cc2)n1 | -8.92%
84 | CCOC(=O)C(C)n1cnc2scc(-c3ccc(C)c(C)c3)c2c1=O (stereo not given) | 2.19%
85 | CS(=O)(=O)N1CCN(CC(=O)NC2CCCC2)CC1 | -2.76%
86 | COc1ccccc1NC(=O)c1ccc2nc(N3C(=O)CCC3=O)sc2c1 | 36%
87 | CC(=O)c1ccc(NC(=O)CCc2nnc3ccc(NCc4ccco4)nn23)cc1 | 49.7% (active)
88 | COc1cc(NS(=O)(=O)c2ccc(NC(=S)NC(=O)c3ccccc3)cc2)nc(OC)n1 | -2.7%
89 | Cc1ccccc1N1CC(C(=O)Nc2nnc(SCCC3OCCO3)s2)CC1=O (stereo not given) | -4.6%
90 | COc1cccc(NC(=O)N2CCCC2C(=O)NC2CCCCC2)c1 (stereo not given) | -3.54%
91 | Cc1noc(C)c1-c1ccc2ncnc(NCc3ccc(F)c(F)c3)c2c1 | 10.1%
92 | CC(NCCc1ccc(S(N)(=O)=O)cc1)C(=O)NCc1ccccc1 (stereo not given) | 45.3%
93 | COc1ccc(N2C(=O)C3C(C2=O)C(C(=O)c2ccccc2)N2CCCC32)cc1 (stereo not given) | 19.2%
94 | COc1ccc(OCc2ccc(-c3nc4ccccc4c(=O)n3N)o2)cc1 | 129% (active)
95 | Cc1cccc(NC(=O)C2CCCN(C(=O)Nc3ccc(F)cc3)C2)c1C (stereo not given) | 1.84%
